Source: PubChem BioAssay (NCATS)
Records with an inconclusive call do not appear. Calls of active or inactive are those of the source. The call rests on the fitted dose curve; in most records, active means well fitted inhibition curve with a large enough effect; inconclusive means small, poorly fitted or top-dose-only effect; inactive means flat fitted curve, though single readings scatter.

How the values were obtained:
[1] = Drug repurposing screens with cells derived from glioblastoma tumor samples (AID 1345199); details: GBM patient neurospheres viability, ATP luminescence, 48 h; further: nearly all actives have a fitted effect of over 40% in size
How it was run: (§1)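 Four patient lines of CD133+ GBM neurospheres were screened at several concentrations; hits were retested in those lines plus three slower-growing GBM lines, using 48-hour treatment and ATP-based viability.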

astro = control astrocytes; assay: as above; details: viability, ATP luminescence, 48 h; series mostly up to 45.9 µM
How it was run: as §1

[2] = at 45.9 µM (top of the series), tumour line B
[3] = at 45.9 µM (top of the series), tumour line D
[4] = at 46 µM (top of the series), tumour line A
[5] = at 46.1 µM (top of the series), tumour line C
On the % scale 0 is the no-effect control and ±100 the full control effect.

COC1[C@@H](O[C@@H]2O[C@H](C)[C@@H](O[C@H]3C[C@@](C)(O)[C@H](OC(=O)CC(C)C)[C@H](C)O3)[C@H](N(C)C)[C@H]2O)[C@@H](CC=O)C[C@@H](C)[C@@H](O)/C=C/C=C/C[C@@H](C)OC(=O)C[C@H]1OC(C)=O (some centres not stated)
inactive: activity, negative = cell killing ([1]; at 20 µM (top of the series), tumour line C) -1.06% | activity, negative = cell killing ([1]; at 21.2 µM (top of the series), tumour line B) -12.1% | activity, negative = cell killing ([1]; at 21.2 µM (top of the series), tumour line D) -12.4% | Potency (astro)

CCC(Cc1c(I)cc(I)c(O)c1I)C(=O)O (configuration not stated)
inactive: activity, negative = cell killing [1, 2] -7.21% | activity, negative = cell killing [1, 3] -2.81% | activity, negative = cell killing [1, 4] -17.6% | Potency (astro)

Cc1nc(NS(=O)(=O)c2ccc(N)cc2)nc(C)c1Br
inactive: activity, negative = cell killing [1, 2] -13% | activity, negative = cell killing [1, 3] -4.79% | activity, negative = cell killing [1, 4] -28.7% | Potency (astro)

CC(O)[C@H]1CC[C@H]2[C@@H]3CC[C@@H]4C[C@@H](O)CC[C@]4(C)[C@H]3CC[C@]12C (some centres not stated)
inactive: activity, negative = cell killing [1, 2] -13.1% | activity, negative = cell killing [1, 3] -23.2% | activity, negative = cell killing [1, 5] 18.8% | Potency (astro)

CCCCCCCCCCCC(=O)OC[C@@H](O)C1OC[C@H](O)[C@H]1O (some centres not stated)
inactive: activity, negative = cell killing [1, 2] -6.52% | activity, negative = cell killing [1, 3] -10.2% | activity, negative = cell killing [1, 5] -22.6% | Potency (astro)

CC/C=C\C/C=C\C/C=C\C/C=C\C/C=C\C/C=C\CCC(=O)O
inactive: activity, negative = cell killing [1, 2] -3.27% | activity, negative = cell killing [1, 3] -12.5% | activity, negative = cell killing [1, 5] -20.7% | Potency (astro)

O=S(=O)(O)CC(S)CS (configuration not stated)
inactive: activity, negative = cell killing [1, 2] -24.2% | activity, negative = cell killing [1, 3] -0.499% | activity, negative = cell killing [1, 5] -22% | Potency (astro)

NC(=O)[C@@H]1C[C@]2(NC(=O)NC2=O)c2cc(F)ccc2O1
inactive: activity, negative = cell killing [1, 2] -9.48% | activity, negative = cell killing [1, 3] 3.75% | activity, negative = cell killing [1, 5] -17.3% | Potency (astro)
